# Reference: PubChem BioAssay (NCATS)
# Several values for one entry are separate records, joined by “and”; a condition that tells them apart may be missing. Equal values may be shown once. A number with no mark means an inactive call. Inconclusive results are not listed. Where a call stands in place of a potency, no number is given. Activity calls are given as the source filed them. Unless noted, calls come from the whole dose curve; as a rule, active = well fitted curve in the direction sought with a large enough effect; inconclusive = small, poorly fitted or top-dose-only effect, or another doubt; inactive = no such curve, though single readings can be large; an effect the other way counts as inactive or inconclusive.
# Key:
# [1] = Cell Viability - BJ (AID 421; calls by dose curve;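 note: potency is the fitted concentration of half-maximal effect; cells exposed to compound for 40 hours at 37 °C before readout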); conditions: BJ fibroblast viability, qHTS
# Procedure, shortened: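 Normal human BJ foreskin fibroblasts, 1500/well in complete medium, treated 40 hr at 37 °C. Cellular ATP by CellTiter-Glo luminescence; normalized to DMSO and 100 uM tamoxifen, AC50 from Hill fit.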
# [2] = Cell Viability - HepG2 (AID 433; calls by dose curve;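 note: potency is the fitted concentration of half-maximal effect; cells exposed to compound for 40 hours; potency for ATP loss meaning cytotoxicity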); conditions: qHTS
# Procedure, shortened: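 ATP luminescence (CellTiter-Glo) after 40 h compound exposure, 37 °C, HepG2, 1500 cells/well, complete medium. Normalized: DMSO = basal, 100 uM tamoxifen = 100% inhibition. AC50 via standard Hill equation.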
# [3] = Cellular Toxicity (caspase-3) MRC-5 (AID 659); conditions: MRC-5 cells, luminescence, normalized: DMSO 0%, 10 µM staurosporine 100%; series mostly up to 91.7 µM
# Procedure, shortened: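 Luminescent Caspase-Glo 3/7 read-out (1 h, room temperature) after a 16 h, 37 °C compound exposure of MRC-5 lung fibroblasts at 1500 cells/well. Concentration-response AC50 from Hill equation; 0% DMSO, 100% 10 uM staurosporine.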
# [4] = Cellular Toxicity (caspase-3) N2a (AID 665); conditions: N2a cells, luminescence, normalized: DMSO 0%, 10 µM staurosporine 100%; series mostly up to 92.2 µM;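 note: compound exposure lasted 16 h at 37 °C before readout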
# Procedure, shortened: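 Caspase-3/7 activation, measured as increased luminescence from aminoluciferin release, is quantified in mouse N2a cells exposed to compounds for 16 h. Values are normalized to DMSO and 10 uM staurosporine, with AC50 derived by Hill modelling.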
# [5] = Cellular Toxicity (caspase-3) Renal Proximal Tubule (AID 667); conditions: renal proximal tubule cells; series mostly up to 91.7 µM;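 note: cells exposed to compound for 16 hours at 37 °C before detection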
# Procedure, shortened: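 Luminescent caspase 3/7 signal from peptide-aminoluciferin cleavage measures apoptosis in freshly isolated rat kidney proximal tubule cells after 16 h compound exposure. Concentration-response data are normalized to DMSO and 10 uM staurosporine, and AC50 values come from Hill equation fits.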
# [6] = Cell Viability - LYMP2-001 (AID 921); conditions: LYMP2-001 lymphoblastoid cell viability; series mostly up to 92.2 µM; note: nearly all actives have a fitted effect of over 70% in size; note: potency is the fitted concentration of half-maximal effect
# Procedure, shortened: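 CellTiter-Glo luminescence (intracellular ATP) after 24 hr compound exposure at 37 C, 2500 lymphoblastoid cells/well in complete medium. AC50 fitted with standard Hill equation; tetraoctylammonium bromide positive control.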
# [7] = MultiTox-Fluor Cytotoxicity Assay - LYMP1-002 - Live Cells (AID 955); conditions: LYMP1-002 lymphoblastoid live-cell protease fluorescence viability; series mostly up to 46.1 µM
# Procedure, shortened: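 Cells were seeded at 2500 per well and incubated 5 hr. Compounds were then added for 16 hr at 37 C, followed by MultiTox-Fluor reagent for 60 min at room temperature and fluorescence reading of viable-cell protease signal.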
# [8] = MultiTox-Fluor Cytotoxicity Assay - LYMP1-003 - Live Cells (AID 962); conditions: LYMP1-003 lymphoblastoid cells, MultiTox-Fluor live-cell protease fluorescence; series mostly up to 92.2 µM;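 note: cells exposed to compound for 16 hours at 37 °C; cytotoxic hits lower the live-cell protease signal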
# Procedure, shortened: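 Acute cytotoxicity is scored as a drop in live-cell protease activity in human lymphoblastoid LYMP1-003 cells after 16 hr compound exposure at 37 C. AC50 values come from Hill-equation modelling of concentration-response data.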
# [9] = Cell Viability - LYMP1-003 - Assay at 24 hr (AID 963); conditions: LYMP1-003 lymphoblastoid cell viability; series mostly up to 92.2 µM
# Procedure, shortened: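 Cytotoxicity is scored as a concentration-dependent fall in ATP-linked luciferase signal in human lymphoblastoid LYMP1-003 cells treated 24 hr at 37 C in complete culture medium.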
# [10] = Cell Viability - LYMP1-003 - Assay at 40 hr (AID 964); conditions: LYMP1-003 lymphoblastoid viability; series mostly up to 92.2 µM; note: nearly all actives have a fitted effect of over 60% in size; note: potency is the fitted concentration of half-maximal effect
# Procedure, shortened: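 Luminescent ATP signal (CellTiter-Glo) served as the viability read-out after 40 hr compound treatment of human lymphoblastoid LYMP1-003 cells at 37 C. Decreases in ATP were fitted with the Hill equation to give AC50.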
# [11] = Cell Viability - LYMP2-017 (AID 972); conditions: LYMP2-017 lymphoblastoid cell viability; series mostly up to 92.2 µM; note: nearly all actives have a fitted effect of over 55% in size; note: potency is the fitted concentration of half-maximal effect
# Procedure, shortened: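 Cytotoxicity is scored as a concentration-dependent drop in cellular ATP in a human lymphoblastoid line after 24 hr treatment at 37 C. Values are AC50s from Hill-equation modelling.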
# [12] = Cell Viability - LYMP2-021 (AID 974); conditions: LYMP2-021 lymphoblastoid cells viability; series mostly up to 92.2 µM;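 note: compound exposure lasts 24 hours at 37 °C; nearly all actives have a fitted effect of over 55% in size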; note: potency is the fitted concentration of half-maximal effect
# Procedure, shortened: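 Loss of cellular ATP, measured with a luciferase-based CellTiter-Glo readout, serves as the toxicity signal in human lymphoblastoid cells treated for 24 hours at 37 C. Potency is reported as AC50 from a standard Hill model.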
# [13] = Cell Viability - LYMP2-025 (AID 976); conditions: LYMP2-025 lymphoblastoid cell viability; series mostly up to 92.2 µM
# Procedure, shortened: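 Acute cytotoxicity is scored as a concentration-dependent fall in intracellular ATP, measured by luciferase luminescence, in human lymphoblastoid LYMP2-025 cells exposed to compound for 24 hours at 37 C. AC50 values come from standard Hill fits.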
# [14] = Cell Viability - LYMP2-006 (AID 978); conditions: LYMP2-006 lymphoblastoid cell viability, qHTS; series mostly up to 92.2 µM; note: nearly all actives have a fitted effect of over 60% in size; note: potency is the fitted concentration of half-maximal effect
# Procedure, shortened: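 qHTS, 1536-well; 2500 cells/well, 5 hr 37 C; cpd 24 hr 37 C; CellTiter-Glo 30 min RT; luminescence. Tetraoctylammonium bromide pos. ctrl. AC50 via Hill eqn.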
# [15] = Cell Viability - LYMP2-007 (AID 979); conditions: LYMP2-007 lymphoblastoid cell viability; series mostly up to 92.2 µM;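 note: cells exposed to compound for 24 h before reading; nearly all actives have a fitted effect of over 60% in size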; note: potency is the fitted concentration of half-maximal effect
# Procedure, shortened: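 Cells are seeded at 2500 per well and rested 5 hr. Compounds are then added over a concentration series for 24 hr at 37 C. CellTiter-Glo is added for 30 min at room temperature before luminescence reading.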
# [16] = Cell Viability - LYMP2-014 (AID 983); conditions: LYMP2-014 lymphoblastoid cells, viability qHTS; series mostly up to 92.2 µM; note: nearly all actives have a fitted effect of over 50% in size; note: potency is the fitted concentration of half-maximal effect
# Procedure, shortened: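 Cells are plated at 2500/well and left 5 hr at 37 C. Compounds are added across a concentration range and incubated 24 hr at 37 C in complete medium. CellTiter-Glo is added, and luminescence is read after 30 min at room temperature.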
# [17] = Cell Viability - LYMP2-016 (AID 984); conditions: LYMP2-016 lymphoblastoid cell viability, qHTS; series mostly up to 92.2 µM; note: nearly all actives have a fitted effect of over 55% in size; note: potency is the fitted concentration of half-maximal effect
# Procedure, shortened: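 qHTS, 1536-well: 2500 LYMP2-016 cells/well, 5 hr 37 C, compound added, 24 hr 37 C, CellTiter-Glo 30 min RT, luminescence. Tetraoctylammonium bromide positive control. AC50 via Hill fit.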
# [18] = qHTS Assay for Identification of Small Molecule Inducers of Hypoxia Response (AID 2120; active = well fitted curve in the direction sought with a large enough effect in the signal ratio, with a control signal flat, not every such curve was filed as active; the % refers to the signal ratio); conditions: hypoxia response reporter cells, beta-lactamase ratio readout; series mostly up to 104 µM
# Procedure, shortened: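 Cell-based qHTS for reporter induction: hypoxia response element controlled beta-lactamase in ME-180 cells. Compounds incubated 17 h at 37 degrees C; activity from blue/green (460/530 nm) ratio, inducers ranked by AC50.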
# [19] = qHTS assay for small molecule agonists of the antioxidant response element (ARE) signaling pathway measured by Nrf2-dependant transcriptional activity - cell viability counter screen (AID 720653; active = well fitted curve in the direction sought with a large enough effect in the repeat runs; an effect the other way counts as inactive or inconclusive); conditions: ARE-bla HepG2 viability, CellTiter-Glo ATP luminescence, 16 h; hits give low values
# Procedure, shortened: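 Cytotoxicity counter screen: intracellular ATP quantified by CellTiter-Glo luminescence in the same ARE-bla HepG2 plates, after 16 h compound exposure and a 2 h beta-lactamase substrate step.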
# [20] = qHTS assay for cell viability of HEK293 cells (AID 743288); conditions: ATP luminescence (CellTiter-Glo), 18 h, hits give low values; note: nearly all actives have a fitted effect of over 50% in size
# Procedure, shortened: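 ATP luminescence (CellTiter-Glo) reports metabolically competent cell number after parental HEK293 cells, 2,000/well, were treated with DMSO-dissolved compounds for 18 h at 37 C; reagent incubation 30 min, room temperature.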
Compound,Potency [1] [µM],Potency [2] [µM],outcome [3],outcome [4],outcome [5],Potency [6],outcome [7],outcome [8],outcome [9],Potency [10],Potency [11],Potency [12],Potency [13],Potency [14],Potency [15],Potency [16],Potency [17],Potency [18],max response [19],max response [20]
Cc1ccc(N)cc1C,> 92,> 92,inactive,inactive,inactive,inactive,inactive,inactive,inactive,inactive,inactive,inactive,inactive,inactive,inactive,inactive,inactive,inactive,-7.17%,0.786%
CN(C)c1ccc(N(C)C)cc1,> 92,> 92,inactive,inactive,inactive,50.1 µM (active),inactive,inactive,inactive,inactive,–,–,inactive,–,–,–,–,inactive,-11.4%,-3.92%
CCOC(=O)CBr,> 92,> 92,inactive,inactive,inactive,inactive,inactive,inactive,inactive,inactive,inactive,inactive,inactive,inactive,inactive,inactive,inactive,inactive,1.03%,-5.15%
CN1CSC(=S)N(C)C1,> 92,> 92,inactive,inactive,inactive,12.6 µM (active),–,–,–,39.8 µM (active),25.1 µM (active),39.8 µM (active),–,39.8 µM (active),31.6 µM (active),15.8 µM (active),39.8 µM (active),inactive,-1.99% and -0.305%,-15.3%
C(CCOCC1CO1)COCC1CO1 (stereo unspecified),> 92,> 92,inactive,inactive,inactive,inactive,inactive,inactive,inactive,–,inactive,inactive,inactive,inactive,inactive,inactive,inactive,inactive,15.2%,-15.1%
O=[N+]([O-])/C=C/c1ccccc1,> 92,–,inactive,–,inactive,–,inactive,inactive,inactive,inactive,50.1 µM (active),39.8 µM (active),–,39.8 µM (active),31.6 µM (active),–,–,inactive,-1.14%,-10.7%
N#CC(Cl)(Cl)Cl,> 92,> 92,inactive,inactive,inactive,inactive,inactive,inactive,inactive,inactive,inactive,inactive,inactive,inactive,inactive,inactive,inactive,inactive,1.54%,-13%
CC(C)(C)OOC(=O)c1ccccc1,> 92,> 92,inactive,inactive,inactive,–,inactive,inactive,inactive,inactive,inactive,inactive,inactive,inactive,inactive,inactive,inactive,inactive,3.96% and -1.99%,7.08% and -4.29%
COC(C)(C)C,> 92,> 92,inactive,inactive,inactive,inactive,inactive,inactive,inactive,inactive,inactive,inactive,inactive,inactive,inactive,inactive,inactive,inactive,4.13%,-5.4%
Cc1cc(Cl)ccc1O,> 92,> 92,inactive,inactive,inactive,inactive,inactive,inactive,inactive,inactive,inactive,inactive,inactive,inactive,inactive,inactive,inactive,inactive,10.4%,-5.93%
Nc1c(Br)cc([N+](=O)[O-])cc1[N+](=O)[O-],> 92,> 92,inactive,inactive,inactive,inactive,inactive,inactive,inactive,inactive,inactive,inactive,inactive,inactive,inactive,inactive,inactive,inactive,13.3%,-10.1%
CCCC[N+](=O)[O-],> 92,> 92,inactive,inactive,inactive,inactive,inactive,inactive,inactive,inactive,inactive,inactive,inactive,inactive,–,inactive,inactive,inactive,-1.65%,-6.09%
COP(=S)(OC)SCn1nnc2ccccc2c1=O,> 92,> 92,inactive,inactive,inactive,inactive,inactive,inactive,inactive,inactive,inactive,inactive,inactive,inactive,inactive,inactive,inactive,inactive,-8.53% and -8.77%,-22%
